Screen size: about 5,500 compounds; about 2,000 (36%) were called active. Not shown: some 18% with an inconclusive outcome. No stated cut-off is given here; in the data, active means normalized growth mostly below about 0.91 (no sharp cut-off); inconclusive means no clear call, values can overlap the other calls; inactive means mostly above about 0.92. This is one part of the list.
Experiment: chemical genetic growth profiling, strain panel (AID 1159580);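 further: tested at 20 µM; growth read once vehicle control cultures reached saturation at 30 °C; 1 = growth at the plate median or of vehicle wells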
Conditions: S. cerevisiae deletion strains, growth OD

Measured: normalized growth

CCCCCCCCCCCCCC(=O)OC1C(C)C2(O)C(C=C(CO)CC3(O)C(=O)C(C)=CC32)C2C(C)(C)C12OC(C)=O (centres undefined)
inactive: locus YAL013W, strain DEP1, stronger effect = lower value 1 | locus YAL021C, strain ccr4, stronger effect = lower value 0.982 | locus YAL026C, strain drs2, stronger effect = lower value 0.985 | locus YAL030W, strain snc1, stronger effect = lower value 0.991 | locus YBL061C, strain skt5, stronger effect = lower value 0.981 | locus YBR009C, strain hhf1, stronger effect = lower value 0.965 | locus YBR021W, strain FUR4, stronger effect = lower value 0.988 | locus YBR023C, strain chs3, stronger effect = lower value 0.97 | locus YBR171W, strain sec66, stronger effect = lower value 0.981 | locus YBR229C, strain ROT2, stronger effect = lower value 1.02 | locus YBR231C, strain swc5, stronger effect = lower value 0.98 | locus YBR279W, strain paf1, stronger effect = lower value 0.988 | locus YCL011C, strain gbp2, stronger effect = lower value 0.98 | locus YCL016C, strain dcc1, stronger effect = lower value 0.996 | locus YCL029C, strain bik1, stronger effect = lower value 0.996 | locus YCL061C, strain MRC1, stronger effect = lower value 0.987 | locus YCL069W, strain vba3, stronger effect = lower value 0.986 | locus YCR088W, strain abp1, stronger effect = lower value 0.989 | locus YDL005C, strain med2, stronger effect = lower value 0.988 | locus YDL035C, strain GPR1, stronger effect = lower value 1.06 | locus YDL040C, strain nat1, stronger effect = lower value 0.979 | locus YDL074C, strain BRE1, stronger effect = lower value 1.04 | locus YDL101C, strain DUN1, stronger effect = lower value 1.01 | locus YDL134C, strain PPH21, stronger effect = lower value 1.01 | locus YDL185W, strain tfp1, stronger effect = lower value 1.01 | locus YDL192W, strain arf1, stronger effect = lower value 0.997 | locus YDR001C, strain nth1, stronger effect = lower value 0.978 | locus YDR069C, strain doa4, stronger effect = lower value 0.985 | locus YDR101C, strain arx1, stronger effect = lower value 0.996 | locus YDR137W, strain rgp1, stronger effect = lower value 0.97 | locus YDR150W, strain NUM1, stronger effect = lower value 1 | locus YDR159W, strain sac3, stronger effect = lower value 0.969 | locus YDR162C, strain NBP2, stronger effect = lower value 1.03 | locus YDR195W, strain ref2 0.96 | locus YDR297W, strain sur2, stronger effect = lower value 0.985 | locus YDR318W, strain mcm21, stronger effect = lower value 0.985 | locus YDR334W, strain swr1, stronger effect = lower value 0.989 | locus YDR335W, strain msn5, stronger effect = lower value 0.987 | locus YDR388W, stronger effect = lower value 0.99 | locus YDR392W, strain spt3, stronger effect = lower value 0.919 | locus YDR502C, strain sam2, stronger effect = lower value 1 | locus YEL003W, strain gim4, stronger effect = lower value 0.982 | locus YEL037C, strain rad23, stronger effect = lower value 0.978 | locus YEL061C, strain CIN8 (second series), stronger effect = lower value 0.976 | locus YEL061C, strain CIN8, stronger effect = lower value 1.01 | locus YER015W, strain faa2, stronger effect = lower value 0.986 | locus YER016W, strain bim1, stronger effect = lower value 0.98 | locus YER110C, stronger effect = lower value 0.994 | locus YER111C, strain swi4, stronger effect = lower value 0.965 | locus YER155C, strain BEM2 (second series), stronger effect = lower value 0.987 | locus YER155C, strain BEM2, stronger effect = lower value 0.996 | locus YER167W, strain BCK2, stronger effect = lower value 0.988 | locus YFR010W, strain ubp6, stronger effect = lower value 0.977 | locus YGL078C, strain dbp3, stronger effect = lower value 0.99 | locus YGL086W, strain mad1, stronger effect = lower value 0.978 | locus YGL167C, strain pmr1, stronger effect = lower value 0.989 | locus YGL173C, strain kem1, stronger effect = lower value 0.984 | locus YGL227W, strain vid30, stronger effect = lower value 0.979 | locus YGL240W, strain doc1, stronger effect = lower value 0.976 | locus YGL248W, strain PDE1, stronger effect = lower value 1.02 | locus YGL253W, strain hxk2, stronger effect = lower value 0.98 | locus YGR078C, strain PAC10, stronger effect = lower value 1.03 | locus YGR135W, strain pre9, stronger effect = lower value 1.01 | locus YGR229C, strain SMI1, stronger effect = lower value 1.02 | locus YGR252W, strain gcn5, stronger effect = lower value 1.04 | locus YHR013C, strain ard1, stronger effect = lower value 0.934 | locus YHR027C, strain rpn1, stronger effect = lower value 0.994 | locus YHR030C, strain SLT2, stronger effect = lower value 0.995 | locus YHR079C, strain IRE1 (second series), stronger effect = lower value 0.992 | locus YHR094C, strain hxt1, stronger effect = lower value 0.994 | locus YHR129C, strain ARP1, stronger effect = lower value 0.997 | locus YHR142W, strain chs7, stronger effect = lower value 0.952 | locus YHR200W, strain rpn10, stronger effect = lower value 0.989 | locus YIL066C, strain RNR3, stronger effect = lower value 1.01 | locus YIL073C, strain SPO22, stronger effect = lower value 0.986 | locus YIL125W, strain kgd1, stronger effect = lower value 0.991 | locus YIR030C, strain dcg1, stronger effect = lower value 0.994 | locus YJL092W, strain hpr5, stronger effect = lower value 0.984 | locus YJL095W, strain BCK1 (second series), stronger effect = lower value 0.99 | locus YJL095W, strain BCK1, stronger effect = lower value 1 | locus YJL115W, strain asf1, stronger effect = lower value 0.979 | locus YJL129C, strain trk1, stronger effect = lower value 0.962 | locus YJL134W, strain LCB3, stronger effect = lower value 0.992 | locus YJL154C, strain vps35, stronger effect = lower value 0.986 | locus YJL164C, strain tpk1, stronger effect = lower value 1.01 | locus YJL166W, strain qcr8, stronger effect = lower value 0.981 | locus YJL168C, strain set2, stronger effect = lower value 0.993 | locus YJL187C, strain SWE1 (second series), stronger effect = lower value 1.02 | locus YJL187C, strain SWE1, stronger effect = lower value 0.99

Source: PubChem BioAssay AID1159580 (chemical genetic matrix, 2015)
